# In ChEMBL document CHEMBL3988442, “University of Dundee, Small-Polar-MMV Screening Library” (2021):
# Several values for one entry are separate records, joined by “and”; a condition that tells them apart may be missing. Equal entries are not always repeated.
# Test system: N/A
# Assay: Trypanosoma cruzi proteasome luciferase counter-screen
# Type: functional
# Parameters: scale not given: direction of the effect not stated beside the values
# Details: 9.37 µM
row,Structure (SMILES),Percent Effect
1,Cc1cnn(CC2CN(c3cnc4ccccc4n3)CCO2)c1 (configuration not stated),20.3% and 14.5%
2,Cc1ccc(C)c(C(NC(=O)C2CC2)c2cccnc2)c1 (configuration not stated),21.2% and 15.5%
3,Cc1cc(N2CCN(CC(=O)N(C)C)CC2)nc(-c2ccncc2)n1,18.5% and 14.6%
4,c1cc(OCc2ccc3c(c2)OCCO3)ccc1CNC1CC1,63.7% and 65.3%
5,c1ccc2sc(N3CCOC(Cn4cccn4)C3)nc2c1 (configuration not stated),10.8% and 13.7%
6,Cc1cc(S(=O)(=O)Nc2cccc(-n3cccc3)c2)sc1C(=O)O,19.1% and 16.4%
7,NC(=O)c1nc(COc2ccc3c(c2)OCO3)no1,21.3% and 24%
8,CNC(=O)c1cnc(/C=C/c2ccc(OC)c(O)c2)s1,10.7% and 15.6%
9,Cc1cc(C(=O)N2CCC3(CCCN(CC4CC4)C3=O)C2)c(C)n1C (configuration not stated),11% and 8.3%
10,CC(C)c1n[nH]c(C(=O)Nc2ccncc2)c1Br,81.8% and 83.2%
11,CC(O)CNCc1ccc(OCc2ccc3c(c2)OCCO3)cc1 (configuration not stated),31.4% and 28.6%
12,O=C(c1ccc(C2CCCO2)s1)N1Cc2ccccc2C1 (configuration not stated),23.5% and 18.5%

# Species on record: Homo sapiens
# Assay: To identify inhibition of the IFN signalling (Jak-Stat) pathway via expression of an eGFP reporter gene under the control of an IFN-stimulated response element (ISRE) containing MxA promoter.
# Type: functional
# Parameters: scale not given: direction of the effect not stated beside the values
# Details: 30 µM
row,Structure (SMILES),Percent Effect [%]
1,Cn1cc(CC2CCN(C(=O)NCc3cn4ccsc4n3)C2)cn1 (configuration not stated),4.6
2,COc1cc(C(=O)N(CCC#N)Cc2ccccn2)cc(OC)c1C,6.76
3,CN(Cc1cccnc1)C1CC2(CCN(c3ccccn3)CC2)C1,27.4
4,Cc1cc(NC(=O)N2CCN(c3nc(C)c(C)s3)CC2)no1,-8.43
5,CN(C)CCCNC(=O)c1cc(Br)c2c(c1)OCCO2,-10
6,O=C(Cn1nc2c(cc1=O)CCCC2)N[C@@H](C(=O)O)c1ccccc1,14.1
7,Cc1cnn(CC2CN(c3cnc4ccccc4n3)CCO2)c1 (configuration not stated),14.6
8,CNC(=O)[C@H]1C[C@@H]2CN(C(=O)c3cscn3)C[C@@H]2N1S(C)(=O)=O,-13
9,Cn1cc(CN2C[C@@H]3COC[C@]3(C(=O)NCc3ccccn3)C2)cn1,-8.11
10,CCn1c(Nc2ccccc2OC)nc2c(C)nn(C)c2c1=O,10.6
11,Cc1ccc(CNCc2nnc3n2CC(C(F)(F)F)CC3)cc1 (configuration not stated),11.6
12,O=c1[nH]c2c(c(=O)n1C1CCCCC1)CCC2Nc1ccccc1 (configuration not stated),11.8
13,Cc1ccc(C)c(C(NC(=O)C2CC2)c2cccnc2)c1 (configuration not stated),6.26
14,Cc1cc(N2CCN(CC(=O)N(C)C)CC2)nc(-c2ccncc2)n1,5.2
15,c1cc(OCc2ccc3c(c2)OCCO3)ccc1CNC1CC1,23
16,CN(Cc1ccccn1)C1CC2(CCN(Cc3cccnc3)CC2)C1,10.9
17,Cc1ccc(CNC(=O)N(Cc2ccccc2F)C2CC2)cn1,15.6
18,O=C(NC1CCC1)[C@@H]1CCO[C@@H]2CCN(CCc3ccccc3)C[C@H]21,12
19,c1ccc2sc(N3CCOC(Cn4cccn4)C3)nc2c1 (configuration not stated),17.4
20,Cc1nn(CCO)c(C)c1CNC1CCC(C)(C)c2ccccc21 (configuration not stated),23.6

row,Structure (SMILES),Percent Effect [%]
1,CSCC(=O)N1CCCC1c1noc(C2CC2)n1 (configuration not stated),4.6
2,Cc1cc(S(=O)(=O)Nc2cccc(-n3cccc3)c2)sc1C(=O)O,-6.8
3,CNC(=O)[C@@H]1C[C@H]2CN(C(=O)c3ccco3)C[C@H]2N1C,-3.26
4,O=C(Cc1ccccn1)N1CCC2(CC1)CC(Oc1ccccn1)CO2 (configuration not stated),12.5
5,CN(C)C(=O)[C@@H]1CCO[C@@H]2CCN(Cc3ccccc3)C[C@@H]21,10
6,NC(=O)c1nc(COc2ccc3c(c2)OCO3)no1,3.46
7,CNC(=O)c1cnc(/C=C/c2ccc(OC)c(O)c2)s1,16.4
8,Cc1ccc([C@@H]2CN(S(=O)(=O)C(C)C)C[C@H]2N(C)C)cc1,-1
9,Cc1cc(C(=O)N2CCC3(CCCN(CC4CC4)C3=O)C2)c(C)n1C (configuration not stated),10.3
10,CCCN1CCC(NC(=O)c2ccc(F)cc2I)CC1,-17.1
11,COCCC(=O)N1CCC2(COCc3c(C)nc(NCC4CC4)nc32)C1 (configuration not stated),4.83
12,CN(Cc1ccco1)[C@@H]1CN(Cc2ccco2)[C@@H]2CCCO[C@H]12,2.84
13,CC(C)c1n[nH]c(C(=O)Nc2ccncc2)c1Br,58.2
14,COc1ccc(-c2nc(CN3CC(n4nc(C)cc4C)C3)no2)cc1,15.2
15,CCC(C(=O)NCc1ccncc1)N(c1cccc(C)c1)S(C)(=O)=O (configuration not stated),18.8
16,Cc1cc(C)n(C2CN(Cc3noc(-c4ccccc4)n3)C2)n1,5.29
17,CC(O)CNCc1ccc(OCc2ccc3c(c2)OCCO3)cc1 (configuration not stated),-4.62
18,Cc1cc(CNC(=O)N2CCN(c3ccccc3)CC2)no1,-2.92
19,O=c1[nH]c2c(c(=O)n1C1CCCCC1)CCC2NCCc1ccccc1 (configuration not stated),-14.6
20,O=C(c1ccc(C2CCCO2)s1)N1Cc2ccccc2C1 (configuration not stated),-5.94

# Biological target: T1, Tyrosyl-tRNA synthetase, putative (Trypanosoma cruzi (strain CL Brener)) (UniProt Q4DSP6)
# T1 sequence (whole entry): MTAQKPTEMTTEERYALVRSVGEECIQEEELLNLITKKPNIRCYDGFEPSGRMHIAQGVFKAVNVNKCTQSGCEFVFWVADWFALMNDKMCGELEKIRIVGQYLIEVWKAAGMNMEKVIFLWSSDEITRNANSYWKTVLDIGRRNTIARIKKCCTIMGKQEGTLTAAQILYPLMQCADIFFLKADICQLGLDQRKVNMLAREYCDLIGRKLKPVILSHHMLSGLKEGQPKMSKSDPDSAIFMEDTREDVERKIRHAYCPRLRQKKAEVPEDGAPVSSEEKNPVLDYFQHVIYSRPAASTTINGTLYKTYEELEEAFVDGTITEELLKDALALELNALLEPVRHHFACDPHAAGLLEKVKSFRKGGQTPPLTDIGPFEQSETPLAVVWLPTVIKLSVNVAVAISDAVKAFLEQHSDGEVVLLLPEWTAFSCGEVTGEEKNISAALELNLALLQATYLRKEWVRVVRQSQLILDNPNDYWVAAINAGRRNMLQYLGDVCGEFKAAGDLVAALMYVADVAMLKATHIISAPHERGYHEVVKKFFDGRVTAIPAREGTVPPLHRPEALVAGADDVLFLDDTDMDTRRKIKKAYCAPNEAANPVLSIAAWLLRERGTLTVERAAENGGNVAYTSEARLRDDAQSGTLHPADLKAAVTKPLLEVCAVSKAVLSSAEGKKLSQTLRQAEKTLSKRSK
# Assay: Trypanosoma cruzi tyrosyl tRNA synthetase (TcYRS) _High Tyrosine SOP; note: in the data most compounds retested in dose-response had high values
# Type: functional
# Parameters: scale not given: direction of the effect not stated beside the values
# Details: 30 µM
row,Structure (SMILES),Percent Effect [%]
1,Cn1cc(CC2CCN(C(=O)NCc3cn4ccsc4n3)C2)cn1 (configuration not stated),6.38
2,COc1cc(C(=O)N(CCC#N)Cc2ccccn2)cc(OC)c1C,-0.546
3,CN(Cc1cccnc1)C1CC2(CCN(c3ccccn3)CC2)C1,7.45
4,Cc1cc(NC(=O)N2CCN(c3nc(C)c(C)s3)CC2)no1,5.94
5,CN(C)CCCNC(=O)c1cc(Br)c2c(c1)OCCO2,4.92
6,O=C(Cn1nc2c(cc1=O)CCCC2)N[C@@H](C(=O)O)c1ccccc1,10.6
7,Cc1cnn(CC2CN(c3cnc4ccccc4n3)CCO2)c1 (configuration not stated),4.43
8,CNC(=O)[C@H]1C[C@@H]2CN(C(=O)c3cscn3)C[C@@H]2N1S(C)(=O)=O,4.17
9,Cn1cc(CN2C[C@@H]3COC[C@]3(C(=O)NCc3ccccn3)C2)cn1,2.08
10,CCn1c(Nc2ccccc2OC)nc2c(C)nn(C)c2c1=O,8.47
11,Cc1ccc(CNCc2nnc3n2CC(C(F)(F)F)CC3)cc1 (configuration not stated),5.38
12,O=c1[nH]c2c(c(=O)n1C1CCCCC1)CCC2Nc1ccccc1 (configuration not stated),-1.06
13,Cc1ccc(C)c(C(NC(=O)C2CC2)c2cccnc2)c1 (configuration not stated),4.23
14,Cc1cc(N2CCN(CC(=O)N(C)C)CC2)nc(-c2ccncc2)n1,20.2
15,c1cc(OCc2ccc3c(c2)OCCO3)ccc1CNC1CC1,-2.13
16,CN(Cc1ccccn1)C1CC2(CCN(Cc3cccnc3)CC2)C1,4.25
17,Cc1ccc(CNC(=O)N(Cc2ccccc2F)C2CC2)cn1,6.01
18,O=C(NC1CCC1)[C@@H]1CCO[C@@H]2CCN(CCc3ccccc3)C[C@H]21,8.91
19,c1ccc2sc(N3CCOC(Cn4cccn4)C3)nc2c1 (configuration not stated),8.37
20,Cc1nn(CCO)c(C)c1CNC1CCC(C)(C)c2ccccc21 (configuration not stated),1.64

row,Structure (SMILES),Percent Effect [%]
1,CSCC(=O)N1CCCC1c1noc(C2CC2)n1 (configuration not stated),0.546
2,Cc1cc(S(=O)(=O)Nc2cccc(-n3cccc3)c2)sc1C(=O)O,-43
3,CNC(=O)[C@@H]1C[C@H]2CN(C(=O)c3ccco3)C[C@H]2N1C,4.17
4,O=C(Cc1ccccn1)N1CCC2(CC1)CC(Oc1ccccn1)CO2 (configuration not stated),7.45
5,CN(C)C(=O)[C@@H]1CCO[C@@H]2CCN(Cc3ccccc3)C[C@@H]21,7.92
6,NC(=O)c1nc(COc2ccc3c(c2)OCO3)no1,2.12
7,CNC(=O)c1cnc(/C=C/c2ccc(OC)c(O)c2)s1,3.96
8,Cc1ccc([C@@H]2CN(S(=O)(=O)C(C)C)C[C@H]2N(C)C)cc1,3.23
9,Cc1cc(C(=O)N2CCC3(CCCN(CC4CC4)C3=O)C2)c(C)n1C (configuration not stated),20.8
10,CCCN1CCC(NC(=O)c2ccc(F)cc2I)CC1,8.42
11,COCCC(=O)N1CCC2(COCc3c(C)nc(NCC4CC4)nc32)C1 (configuration not stated),1.06
12,CN(Cc1ccco1)[C@@H]1CN(Cc2ccco2)[C@@H]2CCCO[C@H]12,4.25
13,CC(C)c1n[nH]c(C(=O)Nc2ccncc2)c1Br,4.43
14,COc1ccc(-c2nc(CN3CC(n4nc(C)cc4C)C3)no2)cc1,2.15
15,CCC(C(=O)NCc1ccncc1)N(c1cccc(C)c1)S(C)(=O)=O (configuration not stated),2.73
16,Cc1cc(C)n(C2CN(Cc3noc(-c4ccccc4)n3)C2)n1,3.23
17,CC(O)CNCc1ccc(OCc2ccc3c(c2)OCCO3)cc1 (configuration not stated),1.06
18,Cc1cc(CNC(=O)N2CCN(c3ccccc3)CC2)no1,9.9
19,O=c1[nH]c2c(c(=O)n1C1CCCCC1)CCC2NCCc1ccccc1 (configuration not stated),-3.17
20,O=C(c1ccc(C2CCCO2)s1)N1Cc2ccccc2C1 (configuration not stated),-2.65
